CYP2C19 inhib – inhibitors of human CYP2C19; P33261; CYP2C19 Supersomes, luciferin-H EGE luminescence, 30 min; inhibition, % at 5 µM; 96,000 tested, 21% active; AID 778;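 active = CYP2C19 inhibition above a set limit at 5 µM in the primary screen, cut at about 50% in these data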
CYP2C19 act – activators of human cytochrome P450 2C19 | recombinant CYP2C19, luciferin-H EGE luminescence; hits give high values; 0 = fully inhibited enzyme, 1 = untreated enzyme | activation factor at 5 µM | 96,000 tested, under 10 active | AID 1025;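 active = activation factor of at least 2 at 5 µM in the primary screen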
PLAP act – activates human placental alkaline phosphatase; activation fold at 20 µM; 96,000 tested, 1.2% active; purified PLAP enzyme, luminescent substrate read-out; hits give high values; AID 696; in the data active = activation fold above about 2
Target sequence (P05187 whole entry, looked up): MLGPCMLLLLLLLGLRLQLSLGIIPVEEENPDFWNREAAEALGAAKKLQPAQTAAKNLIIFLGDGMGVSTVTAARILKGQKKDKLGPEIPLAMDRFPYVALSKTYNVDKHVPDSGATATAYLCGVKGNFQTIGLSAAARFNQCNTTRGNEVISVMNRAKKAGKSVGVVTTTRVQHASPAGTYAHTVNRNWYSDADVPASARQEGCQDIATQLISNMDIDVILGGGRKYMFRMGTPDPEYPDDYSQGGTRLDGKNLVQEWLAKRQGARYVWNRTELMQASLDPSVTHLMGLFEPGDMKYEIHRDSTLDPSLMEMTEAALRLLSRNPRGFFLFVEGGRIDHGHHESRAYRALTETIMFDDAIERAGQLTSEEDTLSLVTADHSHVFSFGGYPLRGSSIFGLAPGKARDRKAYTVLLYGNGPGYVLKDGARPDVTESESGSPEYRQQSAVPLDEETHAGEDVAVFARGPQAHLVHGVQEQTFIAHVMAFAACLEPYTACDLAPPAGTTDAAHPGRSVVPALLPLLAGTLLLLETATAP
CYP2C9 inh – inhibitors of human CYP2C9; CYP2C9 Supersomes, luciferin-H conversion, luminescence; inhibition, % at 5 µM; 96,000 tested, 20% active;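 active = blocking of liver enzyme CYP2C9 beyond about 50% at 5 µM, limit read from the data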
CYP2C9 activ – increases human cytochrome P450 2C9 activity | 96,000 tested, 1.4% active | AID 1024 | P11712 | recombinant CYP2C9, luciferin-H conversion, luminescence; hits give high values; factor 1 = untreated enzyme, 0 = blocked | activation factor at 5 µM;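 active = activation factor of 2 or more for CYP2C9 at a 5 µM dose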
A number is an active result; . = inactive; / = not tested or not shown. Sampled rows, rich in hits. Any-hit rate of the full collection: about 31%.

SMILES	CYP2C19 inhib	CYP2C19 act	PLAP act	CYP2C9 inh	CYP2C9 activ
O=C(Nc1ccccc1Oc1ccccc1)c1cnccn1	.	.	.	.	.
CCCc1nnc(NC(=O)CNc2ccc(F)cc2)s1	.	.	.	.	.
CCN(CC)CCn1nc(C)nc1-c1ccccc1O	88	.	2.3	.	.
N#Cc1c(-c2ccccc2Cl)cc(C2CC2)nc1N	74	.	.	.	.
CO/N=C(/CS(=O)Cc1ccc(Cl)cc1)c1ccc(Cl)cc1 (centres undefined)	96	.	.	56	.
COc1ccc(CSc2nnnn2Cc2ccccc2)cc1OC	89	.	.	75	.
CCOC(=O)c1c(C)[nH]c(C(=O)CSc2ccc(Cl)cc2)c1C	.	.	.	71	.
CCOc1cc(-c2cc(-c3ccc(C)cc3)nc(N)c2C#N)ccc1O	.	.	.	84.4	.
CC(=O)Nc1nonc1-c1nc2ccccc2n1CCC#N	.	.	.	.	.
O=C(CCCSc1nc2ccccc2s1)NC1=NCCS1	83.2	.	.	.	.
Cc1cc(O)c(C(C)C)cc1NS(=O)(=O)c1ccccc1	86	.	.	.	.
S=C(Nc1ccccc1)Nc1ccc(Cl)cc1Cl	58	.	.	.	.
O=C(O)C1CCCCN1S(=O)(=O)c1ccccc1 (centres undefined)	.	.	.	.	.
O=C(c1ccc(Cn2cc(Cl)cn2)o1)N1CCN(Cc2ccc3c(c2)OCO3)CC1	.	.	.	.	.
Nc1ccc(C23CC4CC(CC(O)(C4)C2)C3)cc1	91.0	.	.	.	.
O=C(CC1Sc2ncnn2C1=O)Nc1ccc(Br)cc1 (centres undefined)	76	.	.	.	.
COC(=O)c1ccc(CSc2nnc(CNC(=O)COc3ccc(Cl)cc3)o2)o1	.	.	.	68	.
CCOC(=O)c1cnn(CC2CCCCC2)c1N	60	.	.	92	.
CCc1cccc2c(C#N)cn(CCOc3ccccc3OC)c12	.	.	.	.	.
O=C(NC1CCCCC1)C1CN(S(=O)(=O)c2ccccc2)CCN1S(=O)(=O)c1ccccc1 (centres undefined)	.	.	.	.	.
c1ccc(CSc2nnc(-c3sccc3-n3cccc3)o2)cc1	.	.	.	.	.
O=C1NC(c2ccccc2)(C(F)(F)F)C(=O)N1Cc1cccnc1 (centres undefined)	84	.	.	51	.
Cc1ccc2nc(NC(=O)CSCC(=O)OCC(=O)c3ccc(Br)cc3)sc2c1	.	.	.	.	.
C=CCn1c(SCC(=O)Nc2sc3c(c2C#N)CCC3)nnc1C1COc2ccccc2O1 (centres undefined)	.	.	.	66.4	.
CCOC(=O)c1cc2c(c(CSc3nc4ccccc4c(=O)n3Cc3ccco3)c1)OCOC2	.	.	.	66.9	.
SMILES	CYP2C19 inhib	CYP2C19 act	PLAP act	CYP2C9 inh	CYP2C9 activ
CCOP(=O)(O)c1ccccc1OCCOc1ccccc1P(=O)(O)OCC	.	.	.	.	.
COc1ccnc(N2CCN(c3ccccc3)CC2)c1C#N	100.3	.	.	79.8	.
Cc1ccc(N=C/C(C(=O)C(F)(F)F)=C(\O)c2cccs2)cc1	.	.	.	.	.
CN1C(=O)C(CC(=O)Nc2ccc(F)cc2)N(CCCc2ccccc2)C1=S (centres undefined)	60.5	.	.	89.0	.
CN(Cc1ccccc1)c1ncnc2ccc(Br)cc12	97	.	.	84	.
O=c1c(C=NCCCn2ccnc2)c(-c2ccccc2)[nH]n1-c1nc2ccccc2s1	91.7	.	.	98.5	.
COCC(=O)NCCNc1nc2ccc(C)cc2cc1C	.	.	.	.	.
Nc1c(NCc2ccccc2)c2ccccc2oc1=O	97	.	.	73	.
O=S(=O)(NCc1cc(-c2ccccc2Cl)no1)c1ccc(Cl)cc1	93.4	.	.	.	.
Clc1ccc(SCCn2ccnc2)cc1	90	.	.	60	.
COc1ccc(-c2nnc(SCC(=O)NC(C)c3ccccc3)o2)cc1 (centres undefined)	59.2	.	.	.	.
Cc1ccc(NC(=S)C2=C(O)c3sccc3N(C)S2(=O)=O)cc1	.	.	.	95	.
COc1cc(CO)cc(-c2cc(CO)cc(OC)c2OC)c1OC	.	.	.	.	.
O=C(c1cnc(-c2ccccc2)s1)c1ccc(Cl)cc1Cl	57	.	.	.	.
CCCc1cc(-n2cnc3ccccc32)n2c(nc3ccccc32)c1C#N	.	.	.	.	.
CCSc1nnc(-c2cccnc2)n1Cc1ccco1	.	.	.	.	.
Cc1ccc(C2CC(C(F)(F)F)n3nc(C(=O)NCC4CCCO4)cc3N2)cc1 (centres undefined)	.	.	.	58.2	.
Cc1ccccc1OCCNc1cc(N2CCCCC2)ccc1[N+](=O)[O-]	89	.	.	95	.
CCN(C(=O)CSc1nnc(-c2ccccc2Cl)n1C1CCCC1)C1CCS(=O)(=O)C1 (centres undefined)	.	.	.	79	.
CCOC(=O)CON1C(=O)c2ccccc2C1=O	.	.	.	.	.
COc1c2ccoc2nc2c(OC)cccc12	.	.	.	.	.
CN1CCC(N(C)C(=O)CCc2nc3ccccc3c(=O)[nH]2)CC1	.	.	.	.	.
COc1ccc(C2CC(c3ccccc3C)n3nc(N)nc3N2)cc1 (centres undefined)	57.0	.	.	.	.
Cc1ccc(S(=O)(=O)/N=C2/C=C(C3C(=O)CC(C)(C)CC3=O)C(=O)c3ccccc32)cc1	.	.	.	62.3	.
CCCCn1c(SCC(=O)Nc2nnc(C)s2)nc2c1c(=O)n(C)c(=O)n2C	.	.	.	.	.
O=C1/C(=C\c2ccccn2)SC(=S)N1Nc1ncc(C(F)(F)F)cc1Cl	65.3	.	.	.	.
CCCCNC(=O)Nc1cc(C(=O)OC)ccc1Cl	.	.	.	.	.
O=C(NCCCO)c1nnc(Cc2c(F)cccc2Cl)o1	.	.	.	.	.
c1ccc(COc2ccc(OCCCn3cncn3)cc2)cc1	94.4	.	.	95.6	.
CSc1nc(NC(C)=O)nc(C)c1Cl	.	.	.	.	.
